Assay outcomes: PubChem, National Center for Advancing Translational Sciences (NCATS)
Hits are enriched below; roughly 4% of the tested compounds scored in any of these assays.
Tau fil binding – binders of human tau filaments; recombinant tau filaments, thioflavin S fluorescence, 15 h; filaments grown with octadecylsulfate alongside compound; AID 596; Potency, µM (highest dose often 57.1 µM), without a hit: at the highest dose activity change, negative = inhibition; 2% of 71,000 active;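 note: % is set by controls: 0 for no effect and ±100 for the full control effect; actives lower thioflavin S fluorescence by blocking filaments or displacing dye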
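ThS-based fibril read: tau 1 uM final, inducer ODS 30 uM final, 37 C for 15 h, ex 450/em 510 nm.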
Luciferase inh – inhibitors of firefly luciferase; P08659; purified firefly luciferase, luminescence, 8 min; Potency, µM (titrated, usually from 57.1 µM), inactives show at the highest dose activity change, negative = inhibition, actives largely listed as inhibitors; 2.2% of 72,000 active; note: % is set by controls: 0 for no effect and ±100 for the full control effect; nearly all actives have a fitted effect of over 40% in size
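Firefly luciferase (PKLight detection mix) with 10 uM ATP in pH 7.2 imidazole buffer (KCl, MgCl2, Tween 20, BSA). Compounds tested across a concentration series (qHTS). Luminescence read after 8 min at ambient temperature.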
Caspase-1 inhib – caspase-1 (human) inhibition, allosteric or competitive; P29466; 0.03% of 75,000 active; Potency, µM (top dose mostly 57.5 µM), for inactives: at the top dose activity change, negative = inhibition, actives largely listed as inhibitors; AID 900; Caspase-1 enzyme, Ac-WEHD-AFC fluorogenic rate;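 note: plate controls were vehicle for no effect and no substrate for full effect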
Target sequence (P29466 120-297 limits assumed): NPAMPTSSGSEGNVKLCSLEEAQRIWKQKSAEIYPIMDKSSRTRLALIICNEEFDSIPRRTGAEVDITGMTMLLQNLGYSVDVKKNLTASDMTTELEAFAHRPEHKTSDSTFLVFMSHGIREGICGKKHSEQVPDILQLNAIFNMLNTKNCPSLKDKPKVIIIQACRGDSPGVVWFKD
Target sequence (P29466 317-404 limits assumed): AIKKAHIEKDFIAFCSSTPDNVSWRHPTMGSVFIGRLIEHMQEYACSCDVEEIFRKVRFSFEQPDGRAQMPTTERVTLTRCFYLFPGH
PK Bst – modulators of Bacillus stearothermophilus pyruvate kinase; purified pyruvate kinase, luminescence ATP production; ribose 5-phosphate activator present at AC10; Potency, µM; 1.2% of 51,000 active; AID 361; in the data active = potency below about 11 µM; inconclusive = mostly about 12 µM to 25 µM;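 the screen sought inhibitors and activators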;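 note: scaled between full activation by ribose 5 phosphate and full inhibition by luteolin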
Casp7 inh – blocks human caspase-7 allosterically or competitively | P55210 | recombinant caspase-7, Ac-DEVD-AFC fluorescence rate | Potency, µM (titrated, usually from 57.5 µM), for the others: top-dose activity change, negative = inhibition, usual class: inhibitors | 0.02% of 75,000 active | AID 889; active = well fitted inhibition curve with a large enough effect in the main read-out, with a control signal flat, not every such curve was filed as active; inconclusive = small, poorly fitted or top-dose-only effect, or a change in a side signal; note: % of control where 0% means no effect
* hit, by the source's call; i = inactive; ? = inconclusive; / = not tested or not shown; ! = not active in a repeat; [ ] = another dose, or the depositor's remark. Unless noted, calls come from the whole dose curve; as a rule, active = well fitted curve in the direction sought with a large enough effect; inconclusive = small, poorly fitted or top-dose-only effect, or another doubt; inactive = no such curve, though single readings can be large; an effect the other way counts as inactive or inconclusive. Potency is the fitted concentration of half-maximal effect.

SMILES	Tau fil binding	Luciferase inh	Caspase-1 inhib	PK Bst	Casp7 inh
CCOc1ccc(C2c3c(oc4cc(C)c(C)cc4c3=O)C(=O)N2CCCN(C)C)cc1OC (centres undefined)	25µM*	1%	-4%	/	-4%
COc1ccc(O)c(-c2cc(-c3cccc(Br)c3)n[nH]2)c1	424%	-26%	-5%	/	-9%
COc1ccc(C(=O)N2CCC3(CC2)CN(CC(C)C)C3)cc1	-19%	0%[11.4 µM]	-6%	/	1%
CCOc1ccc(-n2nc(C(=O)N3CCOCC3)c3ccccc3c2=O)cc1	-9%	-2%	1%	>57	0%
CC=C(Cl)Cl	7%	/	-3%	/	1%
O=C(Nc1ccc(Cl)cn1)c1cc2ccccc2o1	5%	7.9µM*	-1%	?	-2%
C=C1CCC2C(CC2(C)C)C(=C)CC/C1=N/O (centres undefined)	/	/	0%	/	-1%
O=C(COc1ccccc1)Nc1nc2ccccc2[nH]1	2%	20µM*	-4%	/	5%
N#Cc1c(NC(=O)C(F)(F)F)sc2c3c(=O)c4ccccc4c(=O)c=3oc3ccccc3c12	4µM*	-1%[11.4 µM]	-1%[11.5 µM]	/	-4%[11.5 µM]
O=C(O)C1Nc2c(O)cccc2C2C=CCC12 (centres undefined)	13µM*	-8%	?	/	-24%
CCCCCCC#CC1C=CC(OC(=O)OCC)C(COC(=O)OCC)O1 (centres undefined)	/	/	0%[11.5 µM]	/	0%[11.5 µM]
CCOC(=O)C1CCCN(C(=O)Cn2sc3nc(C)cc(C)c3c2=O)C1 (centres undefined)	-16%	13µM*	3%	/	-1%
COc1ccccc1C(=O)NCc1ccc2c(c1)OCO2	4%	1%	0%	/	-1%
Cc1cc2cc(CNC(=O)c3cccs3)ccc2n1C	25µM*	-3%	-6%	>57	-9%
COCCOC(=O)c1[nH]c2c(c1C)C(=O)C(C(=O)OC)C(C)C2 (centres undefined)	-2%	10µM*	-6%	/	1%
Cc1cc(C(=O)NC2=NCCS2)cs1	12%	16µM*	-2%	/	1%
c1ccc2sc(-c3ccc4c(c3)OCO4)nc2c1	29%	1.6µM*	-4%	/	0%
C/C(=C\C(=O)c1ccc(C)o1)Nc1ccc2c(c1)OCO2	13µM*	-15%	-3%	/	-6%
COc1cc(SC)ccc1C(=O)Nc1ccc2c(c1)OCCO2	86%	1.3µM*	-3%	/	1%
COC(=O)c1c(-c2ccc(F)cc2)csc1NC(=O)c1ccco1	i[11.4 µM]	13µM*	-7%	/	-3%
COc1ccc(N2CCN(Cc3nc(-c4ccc(Cl)cc4Cl)no3)CC2)cc1	13µM*	0%	-2%	>57	-3%
Cc1c(/N=C/c2ccco2)n(Cc2ccccc2)c2ccccc12	1.6µM*	0%	-4%	/	-2%
CCOc1cc(/C=N/NC(=O)c2cc(-c3cccc(OC)c3)n[nH]2)ccc1O	/	/	-5%	/	-1%
O=C(CNC(=O)c1ccc(Br)o1)Nc1cccc(-c2cnc3ccccc3n2)c1	150%	-2%	1%	>57	-3%
Cc1ccc(-c2cc(-c3cccc(F)c3)n[nH]2)c(O)c1	-27%	13µM*	?	11*	-18%
SMILES	Tau fil binding	Luciferase inh	Caspase-1 inhib	PK Bst	Casp7 inh
O=c1c2c3nc4ccccc4nc3n(-c3cccc(F)c3)c2ncn1Cc1ccc2c(c1)OCO2	3.2µM*	1%	-5%	>57	-6%
O=C(COC(=O)c1cccnc1)c1ccc(Cl)cc1	?	16µM*	1%	/	-2%
O=c1cc(-c2cccc(O)c2O)oc2ccccc12	-18%	0%[11.4 µM]	1%	/	-1%
C/C1=C2N=C(/C=C3N=C(/C(C)=C4\[N-]C(C)(C5N=C1C(C)(CCC(=O)NCC(C)OP(=O)([O-])O[C@H]1C(O)C(n6cnc7cc(C)c(C)cc76)O[C@@H]1CO)C5CC(N)=O)C(C)(CC(N)=O)C4CCC(N)=O)C(C)(CC(N)=O)C\3CCC(N)=O)C(C)(C)C/2CCC(N)=O.[CH2-]C1OC(n2cnc3c(N)ncnc32)C(O)C1O.[Co] (some centres undefined)	/	/	?	/	-18%
C=C(C)C1CC=C(C)C(OC(C)=O)C1 (centres undefined)	8%	/	-2%	/	0%
NC(=O)c1ccccc1N/C=C/C(=O)c1ccccc1	-3%	3.2µM*	?	2.5*	-22%
O=C(Nc1ccc(F)c(Cl)c1)c1ccc2c(=O)n3c(nc2c1)CCCCC3	65%	?	-3%	>57	-2%
